ChEMBL document CHEMBL3433997, “St. Jude Leishmania screening dataset” (2016)

biological target: Solute carrier family 2, facilitated glucose transporter member 1 (Homo sapiens) (UniProt P11166); assay: ST_JUDE_LEISH: Cytotoxicity at 2uM final concentration against transgenic Leishmania Mexicana promastigotes LmGLUT1 that are glucose transport deficient and complemented with the human glucose transporter GLUT1. Activity is measured by DNA content using SYBR green in vitro; assay type: functional
Sequence (P11166 whole entry): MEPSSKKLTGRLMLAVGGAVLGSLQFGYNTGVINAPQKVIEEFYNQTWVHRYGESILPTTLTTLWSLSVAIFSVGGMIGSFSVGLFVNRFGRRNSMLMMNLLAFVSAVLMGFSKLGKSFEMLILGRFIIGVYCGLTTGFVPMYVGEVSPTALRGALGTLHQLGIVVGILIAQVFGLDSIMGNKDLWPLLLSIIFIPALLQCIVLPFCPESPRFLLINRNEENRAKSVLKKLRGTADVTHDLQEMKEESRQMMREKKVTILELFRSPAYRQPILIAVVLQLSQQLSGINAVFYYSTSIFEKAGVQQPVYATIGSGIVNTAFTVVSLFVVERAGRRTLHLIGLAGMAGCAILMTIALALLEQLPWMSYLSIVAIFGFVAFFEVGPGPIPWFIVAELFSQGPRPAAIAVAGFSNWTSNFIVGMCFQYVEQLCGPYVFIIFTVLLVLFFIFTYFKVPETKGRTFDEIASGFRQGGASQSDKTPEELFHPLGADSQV

Structure (SMILES)	inhibition
O=C(Nc1cccc(C(F)(F)F)c1)NC1CCN(c2ccnc3ccccc23)C1 (centres undefined)	1.65%
O=C(Nc1ccc(Cn2ncc(N3CCCNCC3)c(Cl)c2=O)cc1)Nc1ccc(SC(F)(F)F)cc1	3.57%
CCCc1cn2c3c(cc(C(=O)N[C@@H](Cc4ccccc4)[C@H](O)CNC4CCOCC4)cc13)N(CC)S(=O)(=O)CC2	1.86%
CN(C)c1ccc(CN2CCC(NC(=O)c3ccc(-c4cccc(C(F)(F)F)c4)s3)CC2)cc1	1.92%
O=C(Nc1cccc(N2CCC(NCCCc3ccncc3)CC2)c1)c1cccc(C(F)(F)F)c1	3.33%
C[C@H](Cc1ccc(OCCNC[C@H](O)c2cccc(Cl)c2)cc1)NC[C@H](O)c1ccc(Cl)c(Cl)c1	2.67%
COc1cc(NC(=O)c2sc(-c3ccc(Cl)cc3)cc2NC(=O)CN2CCCC2)ccc1OCCN1CCCC1	5.97%
Cc1cc(NCCc2cccc(F)c2)nc(NC(=N)Nc2cccc(C(F)(F)F)c2)n1	3.82%
CCN(CC)c1nc(Nc2cc(C)ccc2C)nc(Nc2ccccc2O)n1	4.16%
O=C(NCc1cc2c(cc1Cl)OCO2)c1ccc(CNC2CCN(Cc3ccccc3)CC2)cc1	0.15%
c1ccc(Oc2ccc(Nc3ccnc4cc(-c5csc(CNCCN6CCOCC6)n5)ccc34)cc2)cc1	-1.32%
Cc1nn(CCOC(=O)NC(NCC2COc3ccccc3O2)C(Cl)(Cl)Cl)cc1[N+](=O)[O-] (centres undefined)	0.33%
Fc1ccc2[nH]c(-c3ccc(-c4ccc(CNCCc5cccnc5)cc4)s3)nc2c1	6.23%
Cc1ccc(CNC(=O)[C@H](Cc2ccccc2)Nc2ccnc(NCC3CCCCC3)n2)cc1	7.85%
